The record followed here is paper PMC5540273 (PLoS ONE, 2017).

Some test systems named below: FGFR1; FGFR2; FGFR3; FGFR4; FGR; FLT1; FLT3-autoinhibited; FLT3; FLT4; FRK.
Common to all, as to details: concentration: 1 μM, replicates: in singlicate; n = 1
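Note: KINOMEscan kinase panel screen.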

As for `COc1cc(Nc2ncc3c(C)nc(-c4cc5ccccc5[nH]4)n3n2)cc(OC)c1OC` [GW869516], the “%Inh” value in the test on FGFR1 turned out to be 35%; in the test on FGFR2 it was 21%; in the test on FGFR3 it was 30%; with FGFR4 it was 15%; in the test with FGR, 40%; with FLT1, 23%. The “%Inh” value came out at 75% in the test on FLT3-autoinhibited, 96.3% with FLT3, 1% in the test on FLT4 and 39% in the test on FRK.

For the compound `Cl.Cl.NCC(C(=O)Nc1cc(Br)c(-c2ccnc3[nH]ccc23)s1)c1ccccc1` (centres unmarked) [GSK1269851], the “%Inh” value is listed as 30% in the test with FGFR1; 8% with FGFR2; 27% in the test on FGFR3; 44% in the test on FGFR4; 55% in the test with FGR; 16% with FLT1. In addition, the “%Inh” value in the test with FLT3-autoinhibited came out at 20%; with FLT3, 86%; in the test on FLT4 it was 0%; with FRK, 12%.

For `Cl.NC(=O)c1cccc(Nc2nccc(Nc3ccc(Oc4c(Cl)cccc4Cl)c(Cl)c3)n2)c1` [GW659009], the “%Inh” value in the test on FGFR1 is listed as 0%; in the test with FGFR2, 0%; in the test on FGFR3, 0%; in the test on FGFR4, 0%; with FGR, 31%; in the test on FLT1 it was 0%. Besides, the “%Inh” value worked out at 12% in the test with FLT3-autoinhibited, 33% with FLT3, 0% with FLT4 and 7% in the test on FRK.

Regarding `O=C(O)C(F)(F)F.O=C(O)C(F)(F)F.O=c1[nH]ccc2nc(N[C@@H]3CCCNC3)nc(Nc3ccc(S(=O)(=O)N4CCOCC4)cc3)c12` [GSK2177277], the “%Inh” value in the test with FGFR1 was 81%; with FGFR2, 60%; in the test with FGFR3 it was 62%; in the test with FGFR4, 0%; in the test on FGR, 91.2%; in the test with FLT1, 68%. The “%Inh” value in the test with FLT3-autoinhibited is recorded as 99.6%; in the test with FLT3 it was 99.3%; in the test on FLT4, 98.7%; with FRK it was 39%.

As to `Cc1ccc(C(=O)Nc2ccc(Nc3ccnc4cc(-c5nccs5)ccc34)cc2O)cc1.Cl` [GW494702], the “%Inh” value in the test on FGFR1 stood at 0%; with FGFR2, 35%; in the test with FGFR3, 13%; in the test with FGFR4 it was 0%; in the test on FGR it was 73%; in the test on FLT1, 14%. For the same compound, the “%Inh” value is reported as 0% with FLT3-autoinhibited, 14% in the test with FLT3, 0% in the test on FLT4 and 67% in the test with FRK.

In the case of `Fc1ccc(-c2ncn(C3CCNCC3)c2-c2ccnc(Oc3ccc(-c4ccccc4)cc3)n2)cc1` [SB-245391], the “%Inh” value is reported as 19% with FGFR1; 0% in the test with FGFR2; 0% in the test with FGFR3; 59% in the test on FGFR4; 17% in the test with FGR; 13% with FLT1. The “%Inh” value is reported as 1% in the test on FLT3-autoinhibited, 14% in the test on FLT3, 5% in the test on FLT4 and 31% in the test on FRK.

On to `CSc1cccc2c(-c3ccncn3)c(-c3ccc(F)cc3)nn12` [GW514786], for which the “%Inh” value was 0% in the test with FGFR1; 0% in the test with FGFR2; 4% in the test with FGFR3; 7% with FGFR4; 10% in the test with FGR; 19% in the test on FLT1. The “%Inh” value in the test on FLT3-autoinhibited came out at 0%; in the test with FLT3, 5%; in the test with FLT4, 0%; in the test with FRK, 9%.

As for `CNC(=O)c1ccccc1Nc1nc(Nc2ccc(N3CCOCC3)cc2)ncc1Cl.Cl` [GSK1576028], the “%Inh” value with FGFR1 is on record as 99.7%; in the test on FGFR2, 97.2%; with FGFR3 it was 99%; in the test on FGFR4, 92.3%; with FGR it was 98.1%; in the test on FLT1, 89%. In addition, the “%Inh” value in the test on FLT3-autoinhibited is given as 96.2%; in the test with FLT3 it was 99.3%; with FLT4 it was 99.9%; in the test on FRK, 86%.

As to `Clc1ccc(-c2nn3ncccc3c2-c2ccnc(Nc3ccc4c(c3)OCCO4)n2)cc1` [GW829116], the “%Inh” value in the test with FGFR1 was found to be 0%; in the test on FGFR2, 0%; in the test with FGFR3, 0%; with FGFR4, 0%; in the test with FGR it was 75%; in the test with FLT1 it was 54%. Further, the “%Inh” value in the test with FLT3-autoinhibited is on record as 0%; with FLT3, 59%; in the test with FLT4, 35%; in the test with FRK, 0%.

For `COc1cccc(NC(=O)NC2CCN(c3ccnc(Nc4cc(OC)c(OC)c(OC)c4)n3)C2)c1` (centres unmarked) [GSK1379763], the “%Inh” value in the test on FGFR1 is recorded as 0%; in the test with FGFR2, 0%; with FGFR3, 8%; with FGFR4, 1%; with FGR, 25%; in the test with FLT1, 24%. Besides, the “%Inh” value with FLT3-autoinhibited is on record as 14%; in the test with FLT3, 62%; in the test on FLT4, 37%; in the test on FRK it was 0%.

For `O=C(Nc1n[nH]c2nc(-c3ccc(O)cc3)ccc12)C1CC1` [SB-710363], the “%Inh” value in the test on FGFR1 was 0%; with FGFR2, 0%; with FGFR3, 0%; in the test on FGFR4, 0%; in the test with FGR, 11%; in the test on FLT1, 16%. Moreover, the “%Inh” value in the test on FLT3-autoinhibited is on record as 18%; in the test on FLT3, 82%; with FLT4 it was 0%; in the test on FRK, 0%.

Regarding `CCc1ccc(-c2ccc3c(c2)-c2c(cnn2C)S(=O)(=O)N3C)cc1`, the “%Inh” value in the test on FGFR1 came to 3%; in the test on FGFR2, 0%; in the test on FGFR3, 0%; with FGFR4, 0%; in the test on FGR it was 0%; in the test with FLT1 it was 0%. Further, the “%Inh” value is reported as 9% in the test with FLT3-autoinhibited, 0% in the test on FLT3, 0% in the test on FLT4 and 0% in the test with FRK.

Take `C[C@@H](Oc1cc(-n2cnc3cc(-c4ccnc(NCCS(C)(=O)=O)c4)ccc32)sc1C(N)=O)c1ccccc1Cl` [GSK907232]: the “%Inh” value in the test with FGFR1 was 66%; with FGFR2, 88%; in the test with FGFR3, 81%; with FGFR4, 22%; in the test on FGR, 44%; in the test on FLT1 it was 63%. Moreover, the “%Inh” value worked out at 29% in the test on FLT3-autoinhibited, 98.1% in the test with FLT3, 96.6% in the test on FLT4 and 18% in the test with FRK.

Turning to `CN1CCN(Cc2cccc(-c3ccc4c(Nc5ccc(Oc6ccccc6)cc5)ccnc4c3)c2)CC1` [GW578342], the “%Inh” value was 22% in the test on FGFR1; 0% in the test on FGFR2; 17% with FGFR3; 0% with FGFR4; 92.4% in the test on FGR; 45% with FLT1. Also, the “%Inh” value in the test with FLT3-autoinhibited is given as 36%; in the test with FLT3, 93.2%; in the test on FLT4, 43%; in the test with FRK, 19%.
